Sampled rows, rich in hits. Any-hit rate of the full collection: about 27%.
sEH inhibitor – blocks human soluble epoxide hydrolase activity; P34913; recombinant human sEH enzymatic activity assay; inhibition, % at 2 µM; actives 0.34% (n = 91,000); in the data active means inhibition above about 80%
CYP2C19 act – increases human CYP2C19 enzyme activity; activation factor at 5 µM; AID 1025; P33261; 96,000 tested, under 10 active; recombinant CYP2C19, luciferin-H EGE luminescence; stronger effect = higher value; 0 = fully inhibited enzyme, 1 = untreated enzyme;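 active means activation factor of at least 2 at 5 µM in the primary screen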;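 further: 0 = wells with 2.5 mM tranylcypromine and 1 = vehicle-only wells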
CYP2C9 inhib – blocks human cytochrome P450 2C9. P11712. CYP2C9 Supersomes, luciferin-H conversion, luminescence. inhibition, % at 5 µM. actives 20% (n = 96,000). AID 777;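 active means blocking of liver enzyme CYP2C9 beyond about 50% at 5 µM, limit read from the data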
Target sequence (P11712 whole entry, looked up): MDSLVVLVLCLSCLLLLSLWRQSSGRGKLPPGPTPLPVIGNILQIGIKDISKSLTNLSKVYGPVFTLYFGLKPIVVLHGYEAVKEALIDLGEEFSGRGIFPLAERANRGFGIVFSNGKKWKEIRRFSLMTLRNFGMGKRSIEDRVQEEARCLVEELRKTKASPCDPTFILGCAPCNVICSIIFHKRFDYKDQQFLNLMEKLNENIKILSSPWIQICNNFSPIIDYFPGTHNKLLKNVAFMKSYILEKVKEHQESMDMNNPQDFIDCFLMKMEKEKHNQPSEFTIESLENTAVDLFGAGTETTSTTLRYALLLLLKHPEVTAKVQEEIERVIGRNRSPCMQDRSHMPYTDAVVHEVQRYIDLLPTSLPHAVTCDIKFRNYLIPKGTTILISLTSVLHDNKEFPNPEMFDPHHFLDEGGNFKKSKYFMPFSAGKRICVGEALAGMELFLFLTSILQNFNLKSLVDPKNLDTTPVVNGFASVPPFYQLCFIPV
CYP2C19 inhib – blocks human cytochrome P450 2C19; actives 21% (n = 96,000); CYP2C19 Supersomes, luciferin-H EGE luminescence, 30 min; P33261; inhibition, % at 5 µM;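 active means CYP2C19 inhibition above a set limit at 5 µM in the primary screen, cut at about 50% in these data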;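 further: plate controls were negative control wells for no effect and 2.5 mM tranylcypromine positive control for full effect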
CYP2C9 activ – CYP2C9 (human) activation; actives 1.4% (n = 96,000); activation factor at 5 µM; recombinant CYP2C9, luciferin-H conversion, luminescence; stronger effect = higher value; factor 1 = untreated enzyme, 0 = blocked; P11712;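 active means activation factor of 2 or more for CYP2C9 at a 5 µM dose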;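 further: 0 = sulfaphenazole-blocked wells and 1 = vehicle-only wells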
sEH act – increases human soluble epoxide hydrolase activity; actives 0.04% (n = 91,000); P34913; AID 717; purified human sEH enzymatic activity, activator screen; activation, % at 2 µM; in the data active means activation above about 37%
Numbers without * were called inactive; x = no result shown.

SMILES | sEH inhibitor | CYP2C19 act | CYP2C9 inhib | CYP2C19 inhib | CYP2C9 activ | sEH act
CCOC(=O)c1cc(C#N)c(Oc2ccccc2OC)nc1-c1ccccc1 | 7 | 0.6 | 64* | 42 | 0.4 | -8
Cc1ccc(S(=O)(=O)N2CCOCC2)cc1C(=O)OCC(=O)N1c2ccccc2NC(=O)C1(C)C | 0 | 1.2 | 20 | -17 | 0.8 | 2
CN1CCN(CCCNC(=O)c2cn(C3CCCCC3)c(=O)c3c2c2ccccc2n3C)CC1 | 19 | 0.7 | 1 | 34 | 1 | -18
CCCN1CCN(C(=O)Cn2cccc2C(=O)c2ccccc2)CC1 | 12 | x | x | x | x | -9
CCC1=C(OC(=O)c2ccccc2)C(C)(C)C(c2ccccc2)OC1=O (stereo unspecified) | -13 | 0.9 | 16 | 8 | 0.8 | 10
O=C(CN(C(=O)CCC(=O)Nc1ccccn1)c1ccc2c(c1)OCO2)NCc1ccco1 | -7 | 0.5 | 31 | 49 | 0.7 | 8
O=C(Cn1c(NCCO)nc2ccccc21)c1ccc(Cl)cc1 | 0 | 0.9 | 5 | 8 | 1 | 1
CC1(C(=O)N2CC3(CC(c4ccccc4)=NO3)C[C@H]2C(=O)NCC(N)=O)CC1 (stereo partly specified) | 11 | 0.9 | -12 | 7 | 1.1 | -10
O=C(CN1CCC(NC(=O)c2ccc(F)cc2)CC1)NCc1ccccc1F | -1 | 1 | 5 | 2 | 1 | -3
CCOC(=O)c1ccc(Cn2cnc3ccccc3c2=O)cc1 | -20 | 0.4 | 55* | 62* | 0.5 | 19
CCNc1nc(N)c(C(=O)c2ccc(Cl)s2)s1 | -2 | 0.2 | 54* | 83* | 0.5 | 4
O=c1c2[nH]c3ccccc3c2ncn1CCN1CCOCC1 | 6 | 0.6 | 13 | 37 | 0.9 | -6
COc1cc(OC)c(NS(=O)(=O)c2coc(C(N)=O)c2)cc1Cl | x | 0 | 17 | 96* | 0.8 | x
CCCCNC(=O)CCn1c(=O)c2ccccc2n(CC(=O)Nc2ccccc2OCC)c1=O | x | 0.6 | 75* | 40 | 0.2 | x
O=C(CC(c1ccccc1)c1ccccc1)NCc1cccnc1 | 9 | x | x | x | x | -6
CCCNC(=O)Cn1c(=O)oc2ccccc21 | -15 | 0.3 | -6 | 74* | 1.1 | 12
CCOC(=O)c1sc(N)nc1C(C)(C)C | 7 | 0.4 | 42 | 58* | 0.6 | -5
O=C1c2ccccc2C(=O)N1CCSc1ccccc1 | 4 | 0.5 | 22 | 52* | 0.8 | -4
O=C(CSc1n[nH]c(-c2ccco2)n1)Nc1sc2c(c1C(=O)Nc1ccccc1)CCCC2 | -3 | 0.5 | 84* | 48 | 0.2 | 6
O=C(/C=C/c1cccc2ccccc12)NCCC1=CCCCC1 | 59 | 0.8 | -169 | 18 | 2.7* | -58
CCCCC(=O)NC(Nc1ccc(C)cn1)(C(=O)OCC)C(F)(F)F (stereo unspecified) | -10 | 0.3 | 18 | 66* | 0.8 | 10
Cc1ccccc1C(=O)NC(C)C(c1cccs1)N1CCOCC1 (stereo unspecified) | -6 | 0.7 | 17 | 31 | 0.8 | 5
Cc1ccc(NC(=O)COc2ccc(Br)cc2CO)cc1 | -4 | 0.3 | 56* | 74* | 0.4 | 4
CC(C)C(=O)N(c1cc2sc(=O)oc2c2ccccc12)S(=O)(=O)c1cccs1 | 4 | 0.8 | 28 | 15 | 0.7 | -4
COC(=O)c1ccc(COc2ccc(C3C4=C(CCCC4=O)Nc4onc(C)c43)cc2)cc1 (stereo unspecified) | -13 | 0.8 | 68* | 17 | 0.3 | 12
SMILES | sEH inhibitor | CYP2C19 act | CYP2C9 inhib | CYP2C19 inhib | CYP2C9 activ | sEH act
CC1Cc2cc(/C(O)=C3/C(=O)C(=O)N(CC4CCCO4)C3c3ccco3)ccc2O1 (stereo unspecified) | 3 | 1.2 | -10 | -19 | 1.1 | -4
O=C(NCCc1csc(-c2ccc(C(F)(F)F)cc2)n1)c1cccs1 | 9 | 0.6 | 75* | 41 | 0.2 | -10
O=C(Cn1nnc(-c2ccc(S(=O)(=O)N3CCCC3)cc2)n1)NCC1CCCO1 (stereo unspecified) | 9 | 0.7 | 70* | 26 | 0.3 | -8
CC1=C(C(=O)OCC2CCCO2)C(c2ccccc2Cl)NC(=O)N1 (stereo unspecified) | 0 | x | x | x | x | 5
O=C(CC(NCCc1ccccc1)C(=O)O)Nc1ccc(O)cc1 (stereo unspecified) | 4 | 1 | 2 | -2 | 1 | -3
CCOC(=O)c1cnn(CCOC(=O)C2CC2)c1NC(=O)C1CC1 | -7 | 0.8 | 10 | 19 | 0.9 | 8
O=C(C1CCCN(S(=O)(=O)c2cccc3cccnc23)C1)N1CCN(c2ccccc2F)CC1 (stereo unspecified) | x | 0.1 | 43 | 88* | 0.6 | x
O=C(c1ccccc1F)N(Cc1ccc(F)cc1)C1CCS(=O)(=O)C1 (stereo unspecified) | 3 | 0.2 | 15 | 83* | 0.9 | -6
COc1ccc(CC(=O)Nc2ccc(-c3noc(COc4ccccc4C)n3)cc2)cc1 | x | 0.9 | 21 | 10 | 0.8 | x
Cc1cc(N2CCN(c3ccccn3)CC2)n2c(nc3ccccc32)c1C#N | -3 | 0.9 | 0 | 5 | 1 | 3
CC(=O)N1c2ccccc2C(C)(C)C2CCC(C)CC21 (stereo unspecified) | -1 | x | x | x | x | 3
O=C1CNC(=O)N1CC(=O)N1CCCc2ccccc21 | -19 | 1 | -8 | -2 | 1.1 | 18
COc1ccccc1N(CC(=O)NCC1CCCO1)C(=O)CCC(=O)Nc1nccs1 (stereo unspecified) | -7 | x | x | x | x | 8
COc1cccc2c1OC[C@@H](CO)[C@H]2N(C)C(=O)Nc1ccc(Cl)cc1Cl | x | 0.7 | -29 | 28 | 1.3 | x
COc1ccc(S(=O)(=O)NCCc2ccc(F)cc2)cc1 | 6 | 0 | 38 | 100* | 0.6 | -6
O=C(C1CCCN(S(=O)(=O)c2cccc3nsnc23)C1)N1CC=C(c2ccccc2)CC1 (stereo unspecified) | 13 | 0.4 | 69* | 64* | 0.3 | -13
CC1(C)Cc2c(C#N)c(NCCc3ccccc3)nc(-c3ccco3)c2CO1 | x | 0.9 | 70* | 12 | 0.3 | x
CC(=O)Nc1ccc(S(=O)(=O)c2ccc(N)cc2)cc1N | 5 | 1 | -34 | -5 | 1.3 | -6
Cc1cc(Nc2cnc3ccccc3n2)n(-c2ccccc2)n1 | x | 0.3 | 72* | 69* | 0.3 | x
O=C1/C(=C/c2cccc(F)c2)CSc2sccc21 | -5 | 0.7 | 54* | 26 | 0.5 | 2
COc1ccc(OC)c(-c2cc(C(=O)NCCCn3ccnc3)no2)c1 | x | 0.2 | 22 | 75* | 0.8 | x
c1nc(NCC2CCCO2)c2[nH]cnc2n1 (stereo unspecified) | 1 | x | x | x | x | -1
CCN(CC)CCNC(=O)CS(=O)Cc1nc(-c2ccccc2Cl)oc1C (stereo unspecified) | -7 | 0.9 | 18 | 6 | 0.8 | 7
CCc1ccc(-c2cc(C(F)(F)F)n3nc(C(=O)Nc4c(C)nn(Cc5ccc(F)cc5)c4C)cc3n2)s1 | -10 | 0.6 | 70* | 42 | 0.3 | 12
CCOC(=O)c1ccc(NC(=O)CSc2nc(C)nc3c2c(=O)n(C)c(=O)n3C)cc1 | x | 1 | 3 | 2 | 1 | x

High-throughput results as filed in PubChem.
